From PubChem BioAssay (NCATS) come the findings set out here.

Values joined by “and” are separate entries in the source; they are usually repeats but may differ in a detail not shown here. Identical values can stand only once. Results filed as inconclusive are left out. Active and inactive are the calls of the source. Unless noted, the call rests on the fitted dose curve; in most records, active means well fitted curve in the direction sought with a large enough effect; inconclusive means small, poorly fitted or top-dose-only effect, or another doubt; inactive means no such curve, though single readings can be large; an effect the other way counts as inactive or inconclusive.

Experiment [1] addresses Lysosomal acid glucosylceramidase (Homo sapiens) (UniProt P04062). The experiment in a line: Glucocerebrosidase-p2 (AID 348; in the data active means potency below about 10 µM; further: potency means the concentration at half of the fitted maximal effect). The note with it: purified GBA, blue fluorogenic substrate, 40 min. Summed up: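 Compounds titrated from 0.6 nM upwards against 0.2 nM enzyme in pH 5.9 citric acid/KH2PO4, taurocholate, tween-20; blue fluorogenic substrate 80 uM, 40 min room temperature, stopped and read Ex 365/Em 440 for AC50.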

Experiment [2] in a line: AP1 Signaling Pathway (AID 357; active means well fitted curve in either direction with a large enough effect, not every such curve was filed as active; further: on the % scale 0 is the no-effect control and ±100 the full control effect). Conditions: ME-180 AP-1-bla reporter, EGF-induced, beta-lactamase ratio, 5 h; at 7.69 µM (top of the series) unless noted. The gist of the method: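 AP-1-bla ME-180 cells with beta-lactamase reporter under AP-1 response element, stimulated with EC50 EGF; compounds titrated, 5 hours at 37 degrees Celsius. CCF4 read at 460/530 nm ratio; positive and negative modulators judged by AC50.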

Experiment [3] can be described thus: NFAT Signaling Pathway (AID 444; active means well fitted curve in either direction with a large enough effect, not every such curve was filed as active;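 further: carbachol stimulus at about its EC50 of 1 µM final; on the % scale 0 is the no-effect control and ±100 the full control effect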). Conditions: Jurkat NFAT-bla M1, carbachol, beta-lactamase ratio, 5 h; at 7.69 µM (top of the series) unless noted. Summed up:
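Read-out: CCF4 FRET ratio (460 nm/530 nm) after 1 h RT dye loading, used for %activity and AC50 from titration series. Cells: Jurkat NFAT-β-lactamase/M1 line, treated with compound plus 1 uM carbachol for 5 h, 37 °C.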

The target of experiment [4] is Glucocorticoid receptor (Homo sapiens) (UniProt P04150). The experiment in a line: GR-GFP Redistribution (AID 450;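 active means compounds whose dose series gives a full or clear partial fitted curve of increased nuclear translocation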; further: potency means the concentration at half of the fitted maximal effect). Conditions: U2OS GR-GFP nuclear translocation, laser cytometry, 2 h.
Experiment [5] has the same target. The experiment is described as follows: GR-EFC Redistribution (AID 451; calls by dose curve; further: potency means the concentration at half of the fitted maximal effect). The note with it: CHO-K1 GR-EFC translocation, beta-gal luminescence, 2 h. Summed up:
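Translocation of GR-ED fusion to nuclear EA restores b-gal, read by luminescence after 1 h room-temperature detection. Engineered CHO-K1 biosensor cells, 1,000/well, exposed 2 h at 37 C to titrations up to 46 uM final.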

For experiment [6], the target named is Mitogen-activated protein kinase 10 (Mus musculus) (UniProt Q61831). The experiment is described as follows: JNK3 AlphaScreen Assay (AID 530; active means well fitted curve in either direction with a large enough effect, not every such curve was filed as active;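 further: kinase came from lysate of stimulated human HepG2 cells; signal reports phosphorylation of biotinylated GST-cJun 1-79 at Ser73 with 10 µM ATP; on the % scale 0 is the no-effect control and ±100 the full control effect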). Conditions: JNK3 lysate, c-Jun phosphorylation; series mostly up to 57.1 µM. Summed up: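 Room-temperature AlphaScreen kinase assay; pre-activated HepG2 lysate as JNK3 source, biotin-GST-cJun(1-79) substrate, 10 uM ATP, compound 15 min preincubation.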

Experiment [7] addresses 3',5'-cyclic-AMP phosphodiesterase 4B (Homo sapiens) (UniProt Q07343). The experiment in a line: qHTS Assay for Inhibitors of PDE-IV (AID 607; active means well fitted activation curve with a large enough effect in the main read-out, with a control signal flat, not every such curve was filed as active; further: % of control where 0% means no effect). The note with it: HEK293 ACTOne CNG channel cells, membrane potential fluorescence; series mostly up to 22.9 µM. Summed up: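 Live HEK293 cells with a modified cyclic nucleotide-gated (CNG) channel report intracellular cAMP via membrane-potential dye fluorescence (ex 535/em 590 nm). Endogenous PDE-IV was targeted. Compounds were tested at up to 22.9 uM final; RO 20-1724 100 uM served as control.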

The nature of experiment [8]: Confirmation and Secondary Assay for Modulators of Hemoglobin Beta Chain Splicing at IVS2 705 locus (AID 930).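 Further: HeLa cells stably expressing the EGFP-705 splicing reporter; GFP fluorescence per well restored by corrected splicing of the IVS2-705 intron in EGFP; % of control where 0% means no effect.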 The note with it: HeLa EGFP-705 splicing reporter, GFP fluorescence, 48 h; series mostly up to 38.3 µM. The gist of the method: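 HeLa EGFP-705 reporter; 500 cells/well, o/n 37C 5% CO2; cpd 2 d; 488 ex/500-520 em laser scan; total peak GFP intensity/well. Ref: 500 nM […] antisense PNA.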

Experiment [9] is described as follows: qHTS Assay for Lipid Storage Modulators (AID 1519; calls by dose curve). Conditions: Drosophila S3 cells, BODIPY lipid droplet/cell ratio, laser cytometry, cells loaded with oleic acid. Summed up: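 Cells seeded at 5,000 per well were treated with compounds over a concentration series and loaded with oleic acid (400 uM, as added). Lipid droplet fluorescence (488 nm excitation, 500-530 nm channel) was read by laser-scanning cytometry and normalized to 20 uM Triacsin C.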

Experiment [10] concerns the target Cytochrome P450 1A2 (Homo sapiens) (UniProt P05177). The experiment in a line: p450-cyp1a2 (AID 410; calls by dose curve;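 further: -100% = full effect of reference inhibitor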). The note with it: recombinant CYP1A2, luciferin-ME demethylation, luminescence; series mostly up to 57 µM. The gist of the method:
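Inhibition was calculated relative to 57 uM furafylline (full inhibition). The reaction used human CYP1A2 at 20nM with Luciferin-ME at its Km, 100uM, driven by an NADPH-regenerating system for 60 min at room temperature.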

The nature of experiment [11]: Stat Signaling Pathway (AID 446; active means well fitted curve in either direction with a large enough effect, not every such curve was filed as active;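 further: ME-180 cervical cancer cells given 40 pM IL-6 alongside compound; SIE-controlled beta-lactamase reporter measured as 460/530 nm FRET emission ratio; on the % scale 0 is the no-effect control and ±100 the full control effect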). Conditions: ME-180 SIE beta-lactamase reporter, IL-6 stimulated, 5 h; at 7.69 µM (top of the series) unless noted. Summed up: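 IL-6/STAT signaling read in ME-180 cells via an SIE beta-lactamase reporter. Stimulus was 40 pM IL-6 (its AC50) for 5 hrs, so both activation and inhibition register.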
Experiment [12] can be described thus: qHTS Assay for Identification of Small Molecule Agonists for Hypoxia Response Element Signaling Pathway (AID 914; active means well fitted activation curve with a large enough effect in the signal ratio, with a control signal flat, not every such curve was filed as active; the % refers to the signal ratio; further: % of control where 0% means no effect). Conditions: ME-180 (cervical carcinoma) HRE-bla reporter, beta-lactamase ratio, CoCl2, 17 h; activation: stronger effect = higher value. The gist of the method: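 Read-out: CCF4 FRET ratio of 460nm to 530nm emission (excitation 405nm) after 2.5 hours at room temperature, taken from HRE-bla ME-180 cells that had been exposed to compound and EC50 CoCl2 for 17 hours.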

Experiment [13] addresses Ubiquitin carboxyl-terminal hydrolase 1 (Homo sapiens) (UniProt O94782). The experiment in a line: Inhibitors of USP1/UAF1: Pilot qHTS (AID 504865).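 Further: rhodamine fluorescence freed from ubiquitin-rhodamine substrate followed over time; top concentration of the series differs between compounds; on the % scale 0 is the no-effect control and ±100 the full control effect; nearly all actives have a fitted effect of over 35% in size.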 The note with it: purified USP1/UAF1, Ub-rhodamine cleavage fluorescence; series mostly up to 54.9 µM. The gist of the method:
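Kinetic fluorescence assay: 1nM USP1/UAF1, 15 min compound preincubation, then 150nM Ub-Rho; 480/540 nm.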

A short description of experiment [14]: qHTS profiling for inhibitors of Plasmodium falciparum proliferation (AID 504749).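 Further: 0% = DMSO vehicle and full inhibition = artemisinin control; nearly all actives have a fitted effect of over 60% in size.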 Conditions: P. falciparum in erythrocytes, SYBR Green DNA, 72 h, at 12.8 µM (top of the series). Summed up: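 Three-day growth assay of blood-stage parasites in erythrocytes (0.3% parasitemia, 2.5% hematocrit) at 37 C, 5% CO2, quantified by SYBR Green DNA staining after overnight detergent lysis.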
In general terms: Quantitative high-throughput screening tests each substance at several concentrations.

Experiment [15] has as its target Cytochrome P450 3A4 (Homo sapiens) (UniProt P08684). The experiment in a line: qHTS Assay for Inhibitors and Substrates of Cytochrome P450 3A4 (AID 884). Further: on the % scale 0 is the no-effect control and ±100 the full control effect; nearly all actives have a fitted effect of over 50% in size. Conditions: recombinant CYP3A4, Luciferin-PPXE luminescence; series mostly up to 57.1 µM. Summed up: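 20 nM human CYP3A4 with 25 uM Luciferin-PPXE (at KM) in 200 mM KPO4, preincubated 10 min with compound; NADPH regeneration started a 60 min RT reaction. Luciferin detected by luminescence, normalized to 57 uM ketoconazole as full inhibition.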

Experiment [16] is described as follows: Confirmation and Secondary Assay for Modulators of Hemoglobin Beta Chain Splicing at IVS2 654 locus (AID 910).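 Further: HeLa cells stably carrying EGFP split by mutant beta-globin IVS2-654 intron; per-well total GFP intensity by laser scanning cytometry after 2-day treatment; % of control where 0% means no effect.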 The note with it: HeLa EGFP-654 splicing reporter, GFP fluorescence, 48 h; series mostly up to 38.3 µM. The gist of the method: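 Readout: per-well total peak green fluorescence (488 nm ex, 500–520 nm em) from objects 5–250 µm, reflecting correct splicing of an EGFP-654 reporter. Compounds were applied for 2 days at 37 °C to overnight-plated HeLa EGFP-654 cells; controls were DMSO and 500 nM IVS2-654 PNA.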

The mark [17] stands for this setting: measured here: cell count channel max response.
The mark [18] stands for this setting: measured here: lipid channel max response.

Glucocorticoid receptor (Homo sapiens), sequence (P04150 whole entry, looked up): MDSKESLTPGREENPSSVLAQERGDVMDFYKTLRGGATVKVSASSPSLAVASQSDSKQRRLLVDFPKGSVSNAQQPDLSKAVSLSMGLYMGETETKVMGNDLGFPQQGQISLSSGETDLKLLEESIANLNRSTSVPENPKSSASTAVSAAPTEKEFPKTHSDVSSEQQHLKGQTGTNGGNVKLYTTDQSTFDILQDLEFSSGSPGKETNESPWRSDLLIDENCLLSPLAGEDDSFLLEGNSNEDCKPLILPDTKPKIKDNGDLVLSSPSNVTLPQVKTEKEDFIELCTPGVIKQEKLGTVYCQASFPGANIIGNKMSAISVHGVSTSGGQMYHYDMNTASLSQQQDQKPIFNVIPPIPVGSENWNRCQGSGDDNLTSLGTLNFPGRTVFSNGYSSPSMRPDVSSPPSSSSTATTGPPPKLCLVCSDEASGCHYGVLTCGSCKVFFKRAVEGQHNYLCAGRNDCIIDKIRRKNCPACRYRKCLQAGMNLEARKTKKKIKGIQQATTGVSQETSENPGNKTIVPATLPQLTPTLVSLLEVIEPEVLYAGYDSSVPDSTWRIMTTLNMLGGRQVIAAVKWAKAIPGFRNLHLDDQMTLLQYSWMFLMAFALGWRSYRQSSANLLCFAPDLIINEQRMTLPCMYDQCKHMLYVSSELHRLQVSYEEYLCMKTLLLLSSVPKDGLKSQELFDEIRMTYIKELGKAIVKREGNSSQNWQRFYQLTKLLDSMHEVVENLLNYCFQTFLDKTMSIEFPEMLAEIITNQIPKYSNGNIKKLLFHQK
Ubiquitin carboxyl-terminal hydrolase 1 (Homo sapiens), sequence (O94782 whole entry, looked up): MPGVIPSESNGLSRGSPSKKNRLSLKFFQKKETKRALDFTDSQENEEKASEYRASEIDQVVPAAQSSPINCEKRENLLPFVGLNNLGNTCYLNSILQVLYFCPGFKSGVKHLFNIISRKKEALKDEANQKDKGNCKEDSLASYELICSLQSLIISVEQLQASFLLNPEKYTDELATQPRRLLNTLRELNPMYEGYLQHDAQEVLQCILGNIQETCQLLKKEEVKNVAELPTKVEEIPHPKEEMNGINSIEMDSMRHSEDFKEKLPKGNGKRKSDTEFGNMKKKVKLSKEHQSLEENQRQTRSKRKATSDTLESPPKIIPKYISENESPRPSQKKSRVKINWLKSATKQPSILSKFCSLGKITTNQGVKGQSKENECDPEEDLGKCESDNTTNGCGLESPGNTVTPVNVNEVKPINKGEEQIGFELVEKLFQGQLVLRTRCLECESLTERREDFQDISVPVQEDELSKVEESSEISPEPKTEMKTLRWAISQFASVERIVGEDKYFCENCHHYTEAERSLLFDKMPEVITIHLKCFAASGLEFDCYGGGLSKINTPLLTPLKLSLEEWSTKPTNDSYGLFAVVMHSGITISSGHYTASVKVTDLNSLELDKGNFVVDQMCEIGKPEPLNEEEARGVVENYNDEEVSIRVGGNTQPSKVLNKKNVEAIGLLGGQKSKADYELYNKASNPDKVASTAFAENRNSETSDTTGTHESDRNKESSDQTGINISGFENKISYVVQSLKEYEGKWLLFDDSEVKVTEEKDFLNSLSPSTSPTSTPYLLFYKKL
3',5'-cyclic-AMP phosphodiesterase 4B (Homo sapiens), sequence (Q07343 whole entry, looked up): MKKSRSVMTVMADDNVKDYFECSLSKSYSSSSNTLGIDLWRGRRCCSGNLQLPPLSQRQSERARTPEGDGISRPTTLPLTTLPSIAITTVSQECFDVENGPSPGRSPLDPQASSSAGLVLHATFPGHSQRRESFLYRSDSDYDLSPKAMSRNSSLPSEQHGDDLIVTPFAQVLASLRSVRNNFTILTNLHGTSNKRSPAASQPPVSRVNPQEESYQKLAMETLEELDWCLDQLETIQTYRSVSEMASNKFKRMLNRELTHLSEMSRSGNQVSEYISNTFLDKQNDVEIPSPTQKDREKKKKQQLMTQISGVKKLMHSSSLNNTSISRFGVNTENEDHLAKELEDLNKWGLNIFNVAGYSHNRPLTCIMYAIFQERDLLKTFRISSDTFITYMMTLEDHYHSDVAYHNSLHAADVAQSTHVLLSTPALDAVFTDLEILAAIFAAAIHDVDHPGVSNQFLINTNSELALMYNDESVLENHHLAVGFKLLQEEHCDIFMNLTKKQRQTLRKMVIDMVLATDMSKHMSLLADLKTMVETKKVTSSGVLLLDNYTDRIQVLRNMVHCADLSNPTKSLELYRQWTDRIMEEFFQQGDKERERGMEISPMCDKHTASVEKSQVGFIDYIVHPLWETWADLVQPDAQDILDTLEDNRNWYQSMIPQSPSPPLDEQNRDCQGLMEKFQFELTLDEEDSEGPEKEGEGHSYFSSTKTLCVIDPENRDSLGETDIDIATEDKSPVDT
Cytochrome P450 3A4 (Homo sapiens), sequence (P08684 whole entry, looked up): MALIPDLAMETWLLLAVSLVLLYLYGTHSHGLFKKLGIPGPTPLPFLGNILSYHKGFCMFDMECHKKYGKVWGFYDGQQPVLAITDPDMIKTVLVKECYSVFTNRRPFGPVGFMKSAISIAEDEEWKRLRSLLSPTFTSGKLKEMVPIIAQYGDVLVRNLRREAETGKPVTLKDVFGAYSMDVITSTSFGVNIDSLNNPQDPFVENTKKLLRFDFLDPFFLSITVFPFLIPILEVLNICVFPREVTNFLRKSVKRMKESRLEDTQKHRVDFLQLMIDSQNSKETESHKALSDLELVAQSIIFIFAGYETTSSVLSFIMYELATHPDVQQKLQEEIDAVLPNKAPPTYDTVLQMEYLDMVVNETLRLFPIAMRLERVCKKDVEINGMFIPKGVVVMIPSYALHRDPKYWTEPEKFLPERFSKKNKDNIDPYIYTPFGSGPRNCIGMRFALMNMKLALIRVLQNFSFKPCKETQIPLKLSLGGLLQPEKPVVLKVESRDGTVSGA
Cytochrome P450 1A2 (Homo sapiens), sequence (P05177 whole entry, looked up): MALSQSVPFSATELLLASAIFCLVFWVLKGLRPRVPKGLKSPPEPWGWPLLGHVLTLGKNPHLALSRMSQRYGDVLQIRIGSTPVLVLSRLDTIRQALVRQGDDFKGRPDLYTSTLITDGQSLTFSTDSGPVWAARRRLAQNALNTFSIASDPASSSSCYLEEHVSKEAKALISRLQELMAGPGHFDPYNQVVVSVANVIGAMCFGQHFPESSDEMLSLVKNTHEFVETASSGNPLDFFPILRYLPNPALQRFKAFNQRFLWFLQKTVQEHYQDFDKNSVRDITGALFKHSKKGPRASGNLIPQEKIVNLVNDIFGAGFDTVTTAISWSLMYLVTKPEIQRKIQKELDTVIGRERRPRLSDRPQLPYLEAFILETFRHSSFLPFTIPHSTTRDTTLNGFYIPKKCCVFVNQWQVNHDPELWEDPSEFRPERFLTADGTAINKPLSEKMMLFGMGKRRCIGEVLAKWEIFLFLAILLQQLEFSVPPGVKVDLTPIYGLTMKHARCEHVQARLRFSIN
Lysosomal acid glucosylceramidase (Homo sapiens), sequence (P04062 whole entry, looked up): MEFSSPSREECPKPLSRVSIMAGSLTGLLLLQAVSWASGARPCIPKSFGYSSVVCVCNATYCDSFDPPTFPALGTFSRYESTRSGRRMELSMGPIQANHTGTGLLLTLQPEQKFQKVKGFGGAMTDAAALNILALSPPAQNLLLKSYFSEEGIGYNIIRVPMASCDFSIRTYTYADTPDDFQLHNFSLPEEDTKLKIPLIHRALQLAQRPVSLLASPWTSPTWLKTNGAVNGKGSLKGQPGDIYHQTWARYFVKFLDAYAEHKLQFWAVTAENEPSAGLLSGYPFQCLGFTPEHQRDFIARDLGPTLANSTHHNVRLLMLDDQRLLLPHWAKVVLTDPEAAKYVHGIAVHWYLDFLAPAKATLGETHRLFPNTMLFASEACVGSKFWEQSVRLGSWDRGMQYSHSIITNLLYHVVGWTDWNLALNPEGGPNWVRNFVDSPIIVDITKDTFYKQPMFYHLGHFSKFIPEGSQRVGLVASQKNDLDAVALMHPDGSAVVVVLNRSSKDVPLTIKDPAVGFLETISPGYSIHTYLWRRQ

As to `CC(C)(S)[C@H](N)C(=O)O`, the Potency in [1] is > 11.4 µM (inactive); in experiment [4], > 46 µM (inactive); in [5], > 9.22 µM (inactive). Moreover, the activity change, negative = inhibition is 1.59% (inactive) in [2], 8.46% (inactive) in experiment [3], 1.55% [at 11.4 µM] (inactive) in experiment [6] and 4.84% (inactive) in experiment [9] (at 57.5 µM (top of the series)). In [7], the Potency result is “inactive”. Also, the result in experiment [8] was inactive. The max response in experiment [9] (setting [17]) is 10.4%; in experiment [9] (setting [18]), 19.3%.

As for `C[C@@H]1CCC[C@H](C)N1NC(=O)c1ccc(Cl)c(S(N)(=O)=O)c1`, the activity change, negative = inhibition in [2] is 2.6% [at 17.2 µM] (inactive) and 10.6% [at 17.2 µM] (inactive); in experiment [3] it was 2.78% [at 17.2 µM] (inactive) and -21.9% [at 17.2 µM] (inactive); in experiment [9] (at 25.7 µM (top of the series)), 1.49% (inactive). In addition, the Potency result in experiment [10], in [6], in experiment [7] and in experiment [13] was “inactive” each time. The activity, negative = inhibition in [11] is 9.09% [at 17.2 µM] (inactive) and 21.6% [at 17.2 µM] (inactive); in [14] (parasite line A) it was 12.8% (inactive); in [14] (parasite line B), 12% (inactive). Further, the Potency in [4] and in [5] was > 20.6 µM (inactive) throughout. Also, the activation in experiment [12] was -10.1% (inactive) and -0.309% (inactive). Further, the max response in experiment [9] (setting [17]) came out at 17.3%; in experiment [9] (setting [18]), 17%.

Regarding `C=C(NC(=O)C(=C)NC(=O)c1csc(C2=NC3c4csc(n4)C4NC(=O)c5csc(n5)C(C(C)(O)C(C)O)NC(=O)C5CSC(=N5)C(=CC)NC(=O)C(C(C)O)NC(=O)c5csc(n5)C3(CC2)NC(=O)C(C)NC(=O)C(=C)NC(=O)C(C)NC(=O)C(C(C)CC)NC2C=Cc3c(C(C)O)cc(nc3C2O)C(=O)OC4C)n1)C(N)=O` (centres undefined), the Potency entry in [15] and in experiment [16] was “inactive” throughout. Also, the result in [8] was inactive. For the same compound, in [9] (at 57.5 µM (top of the series)), the activity change, negative = inhibition was -19.2% (inactive). Besides, the max response in [9] (setting [17]) was found to be 27.8%; in [9] (setting [18]), 5.44%.

For `Cc1occc(=O)c1O`, the Potency entry in experiment [6], in experiment [15], in [16] and in experiment [13] was “inactive” throughout. The activity change, negative = inhibition in [9] (at 57.5 µM (top of the series)) is 8.81% (inactive). Moreover, the max response came to 0.823% in [9] (setting [17]) and 13.2% in experiment [9] (setting [18]).

In the case of `C=C[C@](C)(O)CCC=C(C)C`, the result in experiment [8] was inactive. Moreover, the activity change, negative = inhibition in experiment [9] (at 57.5 µM (top of the series)) is 3.04% (inactive). The values for the max response in experiment [9] (setting [17]) and in experiment [9] (setting [18]) were 15.3% and 20.7%, respectively. For the same compound, the Potency entry in [13] was “inactive”.
